Test results: the supplement of paper PMC6555819

How the values were obtained:
Assay in all cases: PBM binding z-score (relative to random genomic background probes); higher = stronger binding; sequences stand for … in GC…GCGATTGACAGCGTAGAATGAAGG
[1] = system: FXR:RXRa (NR concentration 270 nM, RXRa partner concentration 90 nM)
Outline: (§1)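 For binding z-scores, the reference was random background probes on custom Agilent 4×180K protein-binding microarrays. These arrays were incubated 1 h with ligand-free nuclear receptor dimers in PBS pH 7.4, 2% milk, 0.02% Triton X-100, 1 mM DTT, 0.2 mg/mL BSA and 0.4 mg/ml salmon testes DNA. Fluorescence was scanned after antibody detection of each partner (one per run) and regression-normalized.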

[2] = system: LXRa:RXRa (NR concentration 270 nM, RXRa partner concentration 90 nM)
Outline: as §1

[3] = system: LXRa homodimer (NR concentration 270 nM)
Outline: as §1

[4] = system: LXRb:RXRa (NR concentration 270 nM, RXRa partner concentration 90 nM)
Outline: as §1

[5] = system: LXRb homodimer (NR concentration 270 nM)
Outline: as §1

[6] = system: PPARa:RXRa (NR concentration 270 nM, RXRa partner concentration 90 nM)
Outline: as §1

[7] = system: PPARg:RXRa (NR concentration 180 nM, RXRa partner concentration 90 nM)
Outline: as §1

[8] = system: PPARg:RXRa 270nM:90nM, anti-RXR (NR concentration 270 nM, RXRa partner concentration 90 nM)
Outline: as §1

[9] = system: PPARg:RXRa 30nM:10nM, anti-RXR (NR concentration 30 nM, RXRa partner concentration 10 nM)
Outline: as §1

[10] = system: PPARg:RXRa 90nM:30nM, anti-RXR (NR concentration 90 nM, RXRa partner concentration 30 nM)
Outline: as §1

[11] = system: PPARg:RXRa DBDmut IVT, anti-RXR (DBD mutation: RXRa K156A/R161A, NR concentration 270 nM, RXRa partner concentration 90 nM)
Outline: as §1

[12] = system: PPARg:RXRa IVT, anti-PPARg (NR concentration 270 nM, RXRa partner concentration 90 nM)
Outline: as §1

[13] = system: PPARg DBDmut:RXRa IVT, anti-PPARg (DBD mutation: PPARg1 K132A/R137A, NR concentration 270 nM, RXRa partner concentration 90 nM)
Outline: as §1

[14] = system: PPARg DBDmut IVT, anti-PPARg (DBD mutation: PPARg1 K132A/R137A, NR concentration 270 nM)
Outline: as §1

[15] = system: PPARg homodimer (NR concentration 180 nM)
Outline: as §1

[16] = system: PXR:RXRa (NR concentration 270 nM, RXRa partner concentration 90 nM)
Outline: as §1

[17] = system: PXR homodimer (NR concentration 270 nM)
Outline: as §1

[18] = system: RARa:RXR (NR concentration 270 nM, RXRa partner concentration 90 nM)
Outline: as §1

[19] = system: RARa homodimer (NR concentration 270 nM)
Outline: as §1

[20] = system: RARb:RXRa (NR concentration 270 nM, RXRa partner concentration 90 nM)
Outline: as §1

Sequence | PBM binding z-score [1] | PBM binding z-score [2] | PBM binding z-score [3] | PBM binding z-score [4] | PBM binding z-score [5] | PBM binding z-score [6] | PBM binding z-score [7] | PBM binding z-score [8] | PBM binding z-score [9] | PBM binding z-score [10] | PBM binding z-score [11] | PBM binding z-score [12] | PBM binding z-score [13] | PBM binding z-score [14] | PBM binding z-score [15] | PBM binding z-score [16] | PBM binding z-score [17] | PBM binding z-score [18] | PBM binding z-score [19] | PBM binding z-score [20]
GCATATAGGTAATACAAGGTGAACGTCCGATTGT | 0.337 | 1.82 | 0.257 | 0.685 | -0.32 | 1.55 | 1.47 | 1.12 | 0.658 | 0.861 | 4.57 | 3.63 | 0.578 | 0.846 | 0.673 | 0.252 | 0.124 | 1.37 | 0.675 | 0.51
CCTACTCGGCCACGAAAGGTCATTGATTCAGTGA | 3.82 | 5.15 | 5.64 | 4.28 | 0.938 | 4.36 | 1.93 | 3.43 | 1.33 | 2.24 | 2.57 | 2.28 | -0.0183 | -0.203 | 3.66 | 5.12 | 1.83 | 5.43 | 1.61 | 4.03
CCTAGTTGGTCTGGAGGTCACACACCGGATATGA | 3.79 | 4.06 | 3.63 | 3.51 | 0.759 | 4.17 | 2.1 | 3.14 | 0.849 | 2.61 | 0.138 | 2.42 | -0.0171 | 0.512 | 3.95 | 4.72 | 1.81 | 5.16 | 2.41 | 3.59
ATCGAAAGGTCGAAGCTGAGTATACCCACCCGAA | 4.55 | 3.6 | 0.403 | 2.6 | 0.738 | 4.28 | 2.17 | 2.92 | 0.67 | 1.94 | 0.112 | 1.14 | 0.883 | -0.0386 | 1.49 | 2.27 | 0.151 | 3.14 | 0.371 | 3.63
ACTATTAGTTGACTTAGGGCAACAGATACGACGC | 0.0788 | 0.0659 | 0.494 | 0.0147 | 0.162 | -0.0178 | 0.94 | 0.32 | 0.494 | 0.163 | 0.146 | 0.696 | 1.18 | 1.49 | 0.262 | 0.159 | 0.123 | 0.356 | 0.66 | 0.851
TTACCCAGGTGAAAGGTCGTTGATGCACGCCTTG | 2.92 | 3.07 | 0.858 | 2.75 | -0.247 | 5.24 | 9.35 | 8.61 | 7.49 | 10.2 | 3.16 | 5.28 | 1.04 | 0.584 | 2.1 | 3.69 | 0.742 | 4.9 | -0.211 | 2.46
CCTACTGGGCCATCAGGTCAATGATATCAACGTT | 1.53 | 0.905 | 0.486 | 1.15 | -0.402 | 2.54 | 2.79 | 3.37 | 0.642 | 2.76 | 4.61 | 5.43 | 0.416 | 0.266 | 1.14 | 1.16 | 0.0872 | 1.6 | -0.0644 | 2.19
CCAGACCGGTGAGAAGGTAACTCAGCCTCGATTA | -0.29 | 0.0278 | 0.205 | -0.175 | -0.35 | -0.101 | -0.0328 | -0.307 | -0.601 | -0.547 | -0.324 | -0.727 | -1.57 | -1.1 | 0.768 | -0.393 | -0.18 | -0.155 | 0.901 | -0.00175
CCTACTGGGCCACAAAGGTCATTGATGCCGATAA | 4.47 | 5.11 | 4.74 | 4.39 | 0.772 | 5.25 | 6.17 | 5.75 | 3.17 | 5.54 | 4.98 | 5.53 | 0.0367 | -0.795 | 3.95 | 5.34 | 5.11 | 5.76 | 1.78 | 4.2
TCTAGTTGGTCAAAGGTCAGACACTCGAAATGCG | 4.59 | 4.69 | 2.66 | 4.41 | 1.43 | 5.67 | 11.3 | 9.55 | 11.6 | 11.6 | 3.43 | 5.86 | 1.03 | 0.417 | 4.36 | 4.74 | 1.67 | 6.17 | 3.82 | 4.53
